# Sm TGR inh: blocks Schistosoma mansoni thioredoxin glutathione reductase; Q962Y6; purified TGR, DTNB reduction, TNB absorbance 405 nm; Potency, µM (titrated, usually from 114 µM), for the others: at the highest dose activity change, negative = inhibition, usual class: inhibitors; 360,000 tested, 3% active; AID 485364; note: potency is the fitted concentration of half-maximal effect; % is set by controls: 0 for no effect and ±100 for the full control effect; nearly all actives have a fitted effect of over 60% in size
#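 First, TGR (20 nM dispensed) and NADPH were mixed with compound. Second, a 15 min room-temperature incubation followed. Third, further NADPH and then DTNB were added to start the reaction. Finally, TNB absorbance was monitored kinetically.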
# CHX counter: counter-screen for Shiga toxin inhibitors: cycloheximide protein synthesis inhibition; cell reporter, cycloheximide protein synthesis inhibition counterscreen; max response, %; 300,000 tested, 12% active; AID 2314; in the data active = max response mostly above about 13%, no sharp cut-off; inactive = mostly below about 14%; note: read at 38.3 µM for the half of the compounds with a filed dose; 0% is about no effect
# NS1 inh: blocks influenza NS1 protein function. Potency, µM (highest dose often 46.1 µM), without a hit: at the highest dose activity, positive = more growth. 270,000 tested, 0.4% active; calls by dose curve; note: potency is the fitted concentration of half-maximal effect; actives are rising curves; nearly all actives have a fitted effect of over 50% in size
#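 Growth recovery, yeast-based: influenza A NS1 expressed in S. cerevisiae causes slow growth, and suppressors are detected by OD600. The parent strain without NS1 is used as positive control.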
# Pf growth 96h: inhibits malaria parasite growth, 96 h; P. falciparum luciferase reporter growth, 96 h; Potency, µM (highest dose often 28.7 µM), for inactives: top-dose activity change, negative = inhibition, hits mostly inhibitors; 320,000 tested, 6.9% active; AID 504834; note: potency is the fitted concentration of half-maximal effect; % is set by controls: 0 for no effect and ±100 for the full control effect
#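 Cell-based qHTS: luciferase-tagged P. falciparum in erythrocytes (2% hematocrit, 0.05% parasitemia final) incubated with compounds for 96 hours, 37 C, 5% CO2; luciferase detection reagent then added and luminescence measured.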
# Shiga inhibitor: Shiga toxin inhibition; Vero cells, Shiga toxin protein synthesis inhibition reporter; inhibition, % at 38.7 µM; AID 2315; 290,000 tested, 9.2% active; in the data active = inhibition mostly above about 28%, no sharp cut-off; inactive = mostly below about 43%; note: 0% is about no effect
# Pf growth 48h: inhibits P. falciparum growth in the first generation, 48 h | Potency, µM (highest dose often 28.7 µM), for inactives: at the highest dose activity change, negative = inhibition, hits mostly inhibitors | P. falciparum luciferase growth in erythrocytes, 48 h | 310,000 tested, 5.9% active | AID 504832; note: potency is the fitted concentration of half-maximal effect; % is set by controls: 0 for no effect and ±100 for the full control effect
#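 Parasite viability was followed by luminescence of a genomically integrated firefly luciferase. Cultures held 0.1% parasitemia at 2% hematocrit (final), incubated under 5% CO2 at 37 C.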
# * marks the source's active call; other numbers are inactive results; i = inactive; ? = inconclusive; . = no result shown; [ ] = remark or other dose. The list is not random: actives were taken first. Their share in the collection is about 21%. Unless noted, calls come from the whole dose curve; as a rule, active = well fitted curve in the direction sought with a large enough effect; inconclusive = small, poorly fitted or top-dose-only effect, or another doubt; inactive = no such curve, though single readings can be large; an effect the other way counts as inactive or inconclusive.
SMILES,Sm TGR inh,CHX counter,NS1 inh,Pf growth 96h,Shiga inhibitor,Pf growth 48h
COc1ccccc1NS(=O)(=O)c1cccc(C(=O)OCC(=O)Nc2cc(C)on2)c1,4%,-2,5%,0%,-12,21%
Nn1c(SCC(=O)Nc2cc(C(F)(F)F)ccc2Cl)nncc1=O,2%,6,13%,?,-2,12µM*
Cc1ccc(S(=O)(=O)N2CCN(C(=O)c3c(C)nn(-c4ccccc4)c3Cl)CC2)cc1,0%,10,-35%,?,-8,?
O=C1CN(C(=O)CSc2nnc(C3CC3)n2-c2ccccc2)c2ccccc2N1,12%,22,5%,-13%,-16,-9%
COc1cccc(OC)c1OCCCCN1CCCCC1,-14%,-4,6%,13µM*,-6,?
COc1ccc(N2C(=O)N3[C@H](c4ccc(Cl)cc4)[C@@H]4C(=O)N(C5CCCCC5)C(=O)[C@@H]4[C@]3(Cc3ccc(Cl)cc3)C2=O)cc1,-22%,12*,14%,1.2µM*,64*,-107%
COc1ccccc1N(C)S(=O)(=O)c1ccc(C(=O)NCC2CCCCC2)cc1,-7%,.,.,?,.,13µM*
COc1ccc(NCC(=O)n2c(C)c(C)c3ccccc32)cc1,?,7,.,-12%,6,-34%
Cc1c(C(=O)N2CCN(c3ncccn3)CC2)oc2c(Cl)cccc12,-2%,.,.,-20%,.,?
CCN(CC)S(=O)(=O)c1cccc(C(=O)NC(Cc2c[nH]c3ccccc23)c2nnc3n2CCC3)c1 (stereo unspecified),-11%,-2,-9%,8.3µM*,-7,9.3µM*
COc1ccc(CNC(=O)Nc2ccc3c(c2)N(C)C(=O)c2ccccc2S3)cc1,-4%,.,.,.,.,.
CCN1C(=O)[C@H]2[C@@H](c3ccc(C)cc3)N3C(=O)N(c4ccc(OC)cc4)C(=O)[C@@]3(Cc3ccc(Cl)cc3)[C@H]2C1=O,25%,-3,30%,?,9,-29%
O=C(Nc1ccc(F)cc1)c1c(Cl)nc2ccccn12,18%,31*,-4%,37%,73*,169%
COc1ccc(CCNC(=O)C(C)n2nc(C)c3c(C)n(-c4ccc(C)cc4)nc3c2=O)c(OC)c1 (stereo unspecified),-2%,10,11%,3.3µM*,-7,13µM*
CC(NC(=O)c1cc2c(=O)n3ccccc3nc2n(CC2CCCO2)c1=N)c1ccccc1 (stereo unspecified),6%,-3,-2%,19%,-10,13µM*
CCOc1ccc(NC(=O)C2CC(=O)N(Cc3ccco3)C2)cc1 (stereo unspecified),-28%,.,.,-2%,.,-6%
CCN(CC)CCN(Cc1cc2ccc(C)cc2[nH]c1=O)C(=O)Nc1ccc(Cl)cc1,3%,38*,-35%,?,78*,?
O=C(CCC(=O)OCC(=O)c1ccc([N+](=O)[O-])cc1)Nc1ccccc1Cl,-16%,-1,11%,13µM*,-15,?
Cc1c(Cl)cccc1NC(=S)NCCc1ccc(C(F)(F)F)cc1,1%,-3,.,13µM*,-4,6.6µM*
N#CC1=C(N)N(c2ncn[nH]2)C2=C(C(=O)CCC2)C1c1ccccc1 (stereo unspecified),-4%,-1,.,22%,-3,?
Cn1c(CC(=O)Nc2ccc(Cl)c(Cl)c2)nnc1SCC(=O)NCc1ccccc1,8%,0,.,34%,4,5%
CCN1CCCC1CN(Cc1cc2ccc(C)cc2[nH]c1=O)C(=S)Nc1ccc(F)cc1 (stereo unspecified),6%,-6,3%,-14%,19,17%
Cc1cc(C)c(S(=O)(=O)Nc2nnc(C(C)C)s2)c(C)c1,2%,0,-77%,?,-2,1%
CCN1C(=O)[C@H]2[C@@H](c3ccc(C)cc3)N3C(=O)N(c4ccc(C)cc4)C(=O)[C@@]3(Cc3ccccc3)[C@H]2C1=O,2%,-2,-24%,?,14,0%
CC1CN(c2ncc(/C=N/NC(=O)c3ccccc3O)s2)CC(C)O1 (stereo unspecified),1%,16,.,?,1,?
SMILES,Sm TGR inh,CHX counter,NS1 inh,Pf growth 96h,Shiga inhibitor,Pf growth 48h
Cc1ccc(S(=O)(=O)c2nnn3c2nc(N2CCC(C(N)=O)CC2)c2ccccc23)cc1,-20%,2,-3%,-3%,-8,-8%
N#Cc1ccc(OCC(=O)OCC(=O)Nc2cc(C(F)(F)F)ccc2N2CCOCC2)cc1,0%,4,-22%,4%,-6,-12%
O=Cc1ccccc1-c1cn(CCCOCc2ccccc2)nn1,-5%,-2,-33%,-17%,-6,-1%
COC(=O)c1ccc(OCC(=O)c2ccccc2OC)cc1,-6%,22*,-2%,?,54,.
CCN(C(=O)C(C)Sc1ccc(S(=O)(=O)N2CCOCC2)cn1)c1ccccc1 (stereo unspecified),-7%,.,.,?,.,13µM*
Cc1c(-c2cccc(Cl)c2)nc2ccccc2c1C(=O)OC/C(O)=C(\C#N)c1nc2ccccc2[nH]1,2%,-1,.,10µM*,31,-30%
CCOC(=O)CN1C(=O)CC(c2ccc([N+](=O)[O-])cc2)C1=O (stereo unspecified),-1%,-3,26%,7.4µM*,-4,19%
CC(C)S(=O)(=O)N1CCN(c2ccnc3cc(Cl)ccc23)CC1,-14%,2,-3%,9.3µM*,-13,5.2µM*
Cc1ccc(-c2noc(-c3ccccc3C(=O)N3CCOCC3)n2)cc1,-3%,12,-7%,-26%,2,.
Cc1cc(NC(=O)c2ccc3[nH]c(C)c(C)c3c2)ccn1,16%,34,5%,2.6µM*,52*,2.6µM*
CC(/C=N\NC(=O)Cn1cncn1)=C/c1ccc(C(C)C)cc1,-5%,24*,0%,20%,81*,23%
COc1ccc(N2CCN(C(=O)CN(C3CCCCC3)S(C)(=O)=O)CC2)cc1,1%,-4,2%,26%,-2,-3%
NCc1ccc(C(=O)O)cc1,.,.,0%,.,.,.
CCc1nnc2c(Nc3ccc(Br)c(C)c3)nc3ccccc3n12,5%,.,.,.,.,.
O=C(CCc1nc2ccccc2c(=O)[nH]1)N1CCN(S(=O)(=O)c2ccccc2Br)CC1,-1%,.,.,?,.,?
CCN(CC)CCN(Cc1cc2ccc(C)cc2[nH]c1=O)C(=O)NC1CCCCC1,.,-3,-3%,7%,29,?
CSc1ccc(/C=C/C(=O)NC(=O)c2ccccc2O)cc1,.,9.6*,-39%,5%,20,?
Cc1ccc(C2(COC(=O)C(C)C)CO2)c(OC(=O)C(C)C)c1 (stereo unspecified),-19%,10*,6%,-24%,13,26%
O=C(NC(n1ccc(=O)[nH]c1=O)C(Cl)(Cl)Cl)C12CC3CC(CC(C3)C1)C2 (stereo unspecified),40µM*,1,-7%,6%,-8,2%
Cc1cccc(N2CCN(c3ncnc4c3nc3n4CCCCC3)CC2)c1C,3%,.,.,.,.,.
CCCOc1ccc(-c2nn(-c3ccccc3)cc2C2NC(=O)NC(C)=C2C(=O)OC(C)C)cc1 (stereo unspecified),-3%,.,.,.,.,.
O=C(N/N=C/c1cnc(N2CCCCC2)s1)c1ccc(C(F)(F)F)cc1,5%,1,0%,?,-7,3.3µM*
Cc1ccc(C(=O)NN2C(=O)C3C4C=CC(C5CC45)C3C2=O)cc1 (stereo unspecified),13%,2,.,0%,36,-11%
COc1ccc(OC2CCN(C(=O)Nc3ccc(C)cc3)CC2)cc1,-17%,19,-6%,10%,72,-8%
CCc1ccc2c(c1)c(=O)c(S(=O)(=O)c1ccccc1)cn2CC(=O)Nc1cc(C)ccc1C,6%,.,.,.,.,.

# Assay outcomes (PubChem BioAssay)
